Measured values taken from PubChem BioAssay (Tox21).
“And” between values parts separate entries of the source, which are not always exact repeats. Equal values may be shown once. Records with an inconclusive call do not appear. A call without a number means that no potency is given here. The source made the active and inactive calls. Calls come from the whole dose curve.

experiment: qHTS assay for small molecule agonists of the p53 signaling pathway (AID 651631); details: HCT-116 p53RE-bla reporter, beta-lactamase FRET ratio, 16 h; series mostly up to 73.3 µM; note: nearly all actives have a fitted effect of over 15% in size
Summary of the method: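 Testing took place in human colorectal HCT-116 cells with stable p53RE-driven beta-lactamase. After 16 h of compound exposure at 37 °C, a FRET substrate was added and fluorescence recorded 2 h later.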
Potency is the fitted concentration of half-maximal effect.

SMILES | Potency
CC1=CC(=O)c2ccccc2C1=O | 38.6 µM (active)
CCc1ccc(C(c2ccc(CC)cc2)C(Cl)Cl)cc1 | inactive
NCCO | inactive
COc1cc(C(=S)N2CCOCC2)ccc1O | inactive
Cc1cc(Cc2cc(C)cc(C(C)(C)C)c2O)c(O)c(C(C)(C)C)c1 | 30.6 µM (active)
Nc1cc(S(=O)(=O)O)cc2cc(S(=O)(=O)O)cc(O)c12 | inactive
Cc1cc(C2(c3cc(C)c(O)cc3C)OS(=O)(=O)c3ccccc32)c(C)cc1O | inactive
CC(=O)N[C@@H](CS)C(=O)O | inactive
CC[C@@H](N)CO | inactive
COC(=O)[C@H]1[C@H]2C[C@@H]3c4[nH]c5cc(OC)ccc5c4CCN3C[C@H]2C[C@@H](OC(=O)c2cc(OC)c(OC)c(OC)c2)[C@@H]1OC | inactive
CC(C)(C)c1ccccc1 | inactive
Cc1ccnc2c1NC(=O)c1cccnc1N2C1CC1 | inactive
CCOC(=O)C(C)C(C)=O (stereo unspecified) | inactive
O=Cc1ccc(Cl)cc1 | inactive
O=S(=O)(O)c1ccc2nc(-c3ccccc3)[nH]c2c1 | inactive
CCN(CC)c1ccc2c(C)cc(=O)oc2c1 | 30.9 µM (active) and 27.3 µM (active)
CC(=O)C1=C(C)[C@@H]2C[C@@]3(C1)[C@H](C)CC[C@H]3C2(C)C | inactive
CCCC(=O)c1ccccc1 | inactive
COC(c1ccccc1)(c1ccccc1)[C@H](Oc1nc(C)cc(C)n1)C(=O)O | inactive
Cc1cccc2n[nH]nc12 | inactive
Oc1c(Cl)cc(Cl)c(Cl)c1Cc1c(O)c(Cl)cc(Cl)c1Cl | 13.3 µM (active) and 9.66 µM (active) and 54.5 µM (active)
